An excerpt weighted towards active compounds, which were near 2.9% of everything screened.
Shn3 3UTR inh: reduction of Shn3 3'UTR firefly luciferase signal, primary screen, Schnurri-3 inhibitor project, cell-based, Clone20 osteoblasts, set 2; Clone20 osteoblast Shn3 3'UTR firefly luciferase, 24 h; inhibition, % at 12.5 µM; hit rate 0.52% among 360,000; AID 588674, 2011;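 active = mean inhibition of at least 75% with every replicate also reaching 75%; inconclusive = mean inhibition at least 75% but some replicate below; inactive = mean inhibition below 75%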
LMP1 NFkB inh: EBV LMP1-driven NF-kappaB luciferase reporter inhibitors, primary screen, cell-based, luminescence, single point; AID 504558, 2011; inhibition, % at 12.5 µM; LMP1-induced NF-kappaB luciferase reporter cells; hit rate 0.69% among 350,000; in the data active = inhibition above about 41%; inconclusive = no clear call, values can overlap the other calls
KKLEB tox: cytotoxicity in KKLEB CF airway cells, primary screen, cytotoxicity control for CF NF-kB inhibitor project, cell-based, uHTS, fluorescence assay plates. activity change (cytotoxicity), % at 5 µM. KKLEB CF airway cells viability, ATPlite luminescence, overnight; stronger effect = lower value; cells stimulated with P. aeruginosa culture filtrate. hit rate 0.36% among 360,000;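 active = corrected activity change at or below -50% at 5 µM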
HIF-2a block: HIF-2a reporter inhibitors, primary screen, luminescence, 786-0 RCC cells; inhibition, % at 18.8 µM; hit rate 0.72% among 360,000; 786-0 RCC cells HIF-2a reporter, luciferase luminescence, overnight;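 active = inhibition of the luminescence signal of 40% or more relative to plate controls, in a single-dose primary screen at 18.75 µM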
CF NFkB inh: inhibitors of PAF-induced NF-kB signaling, primary screen, cell-based, GFP fluorescence, uHTS | AID 588850, 2011 | KKLEB NF-kB-GFP reporter, GFP fluorescence overnight | hit rate 0.86% among 360,000 | inhibition, % at 5 µM;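 active = at least 50% inhibition at 5 µM, scaled per plate between neutral and stimulator controls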;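 also: PAF is a Pseudomonas aeruginosa culture filtrate used as stimulus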
Peg3 promoter: Peg3 promoter-driven luciferase inhibitors, primary screen, cell-based, HeLa, luciferase luminescence. inhibition, % at 20 µM. hit rate 1.7% among 360,000. HeLa PEG-Prom luciferase reporter, overnight. AID 588405, 2011;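 active = inhibition of at least 50% at 20 µM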
Large screens that a line does not name were inactive; ! = not confirmed by another sample.

CCOC(=O)C1CCN(C(=O)C2CCN(S(=O)(=O)c3cc(Cl)ccc3OCC)CC2)CC1	none
COC(=O)c1cc(NC2c3ccccc3C(=O)N2CCN2CCOCC2)cc(C(=O)OC)c1 (centres undefined)	none
COc1ccc(-n2nc3c(N)n[nH]c3cc2=O)cc1	none
CCN(CC)CCNC(=O)c1ccc(NC(=O)Cc2ccc(OC)c(S(=O)(=O)N3CCOCC3)c2)cc1	none
CC(C)=CCC[C@](C)(O[C@@H]1O[C@H](CO[C@@H]2OC[C@H](O[C@@H]3OC[C@@H](O)[C@H](O)[C@H]3O)[C@H](O)[C@H]2O)[C@@H](O)[C@H](O)[C@H]1O)C1CC[C@]2(C)C1[C@H](O)CC1[C@@]3(C)CC[C@H](O)C(C)(C)C3[C@@H](O)C[C@]12C (some centres undefined)	none
O=C(NC1CCC(O)CC1)C1CCN(S(=O)(=O)c2c(Cl)cccc2Cl)CC1 (centres undefined)	none
CC1CCC2C(=O)N(c3ccc(Cc4ccncc4)cc3)C(=O)C2C1 (centres undefined)	Shn3 3UTR inh 87
COc1ccc(NC(=O)c2c(Nc3ccccc3)sc(C(=O)c3ccc(F)cc3)c2N)cc1	KKLEB tox -53
O=C(Nc1cccc(Cl)c1)Nc1cccc(C(=O)O)c1	LMP1 NFkB inh 43
Cc1ccc(C(=O)Nc2cccc(C(F)(F)F)c2)cc1Nc1ncnc2nc[nH]c12	LMP1 NFkB inh 44, CF NFkB inh 69
C#CCOCCOCCOCCNc1nc(N2CCN(C(=O)CCCCCCCCCCNC(=O)[C@@H](CCC(=O)O)n3cc(CCCCCN)nn3)CC2)nc(N2CCN(C(=O)CCCCCCCCCCNC(=O)[C@H](CCCCN)n3cc(C[C@@H](C)CC)nn3)CC2)n1	none
O=C(Cn1ncc2c([nH]c3ccccc32)c1=O)Nc1ccc(CN2CCCCC2)cc1	Peg3 promoter 73
CNC(=O)c1ccsc1NC(=O)c1ccc(S(=O)(=O)N2CCCc3ccccc32)cc1	Peg3 promoter 55
CS(=O)(=O)Nc1ccc([N+](=O)[O-])cc1Oc1ccccc1	CF NFkB inh 69
CC(=O)c1ccc(N2CCN(S(=O)(=O)c3ccc4c(c3)CC(C)N4C(=O)C3CC3)CC2)cc1 (centres undefined)	Shn3 3UTR inh 88
CN(C)CCNC(=O)c1cccc2nc3c(ccc4ccccc43)nc12	Peg3 promoter 98
CC1(C)CC(=O)C2=C(C1)OC1=C(C(=O)CC(C)(C)C1)C2c1ccccc1Cl	none
COc1ccc(C2CC(c3ccc(Cl)cc3)=NN2c2ccc(S(N)(=O)=O)cc2)cc1 (centres undefined)	none
O=C1N=c2ccccc2=C1c1sc(=S)n(Cc2ccccc2Cl)c1O	Peg3 promoter 82.9
CCCCNC(=O)C1C(c2ccc(OC)cc2)=Nc2ccccc2N1C(=O)c1ccncc1 (centres undefined)	none (no result: Shn3 3UTR inh, LMP1 NFkB inh, KKLEB tox, CF NFkB inh, Peg3 promoter)
O=C(Cn1cnc2c(nnn2Cc2ccc(Cl)cc2)c1=O)N1CCN(c2ccccc2)CC1	none
Cn1cccc1C(=O)OCC(=O)Nc1ccc2c(c1)OCO2	LMP1 NFkB inh 44
CCOc1ccc(-c2cccc(NS(=O)(=O)c3ccc([N+](=O)[O-])cc3)c2)nn1	none
COc1ccc(/C=C/C(=O)N2CCN(c3ccccc3)CC2)cc1S(=O)(=O)N1CCOCC1	none
CN(C)C(CNC(=O)C1CCN(S(=O)(=O)c2cccc(C(F)(F)F)c2)CC1)c1ccccc1 (centres undefined)	none
CN(C)c1ncc(C2=C(Cl)C(=O)C(N3CCCC3)=C(Cl)C2=O)s1	Peg3 promoter 57
CCCCCCCCCCCCCCC[C@@H](O)[C@@H](N)CO	Peg3 promoter 51.5
CS(=O)(=O)N1N=C(c2cccs2)CC1c1ccccc1O (centres undefined)	none
O=C(Cc1ccc(Cl)cc1)c1c[nH]c(C(=O)NCc2cccnc2)c1	Peg3 promoter 102
C=CCn1c(SCN2C(=O)c3ccccc3C2=O)nc2ccc(Cl)cc2c1=O	none
CC(=O)Nc1ccc(S(=O)(=O)NNc2cccc(C)c2)cc1	none
CCOC(=O)C1CCN(C(=O)C2(NC(=O)NC3CCCCC3)CCCCC2)CC1	Peg3 promoter 64
Cc1c(CCC(=O)N[C@@H](CCCNC(N)=O)C(=O)O)c(=O)oc2cc3oc4c(c3cc12)CCCC4	HIF-2a block 67
NC(=O)c1cccc(-c2ccnc3c2CC(C(=O)Nc2cccc(C(F)(F)F)c2)O3)c1 (centres undefined)	none (no result: LMP1 NFkB inh)
COc1ccc(/C=N/Nc2ncnc3c2[nH]c2ccc(C)cc23)c(OC)c1OC	Peg3 promoter 73
O=C(Nc1ccc(F)cc1F)c1ccc(S(=O)(=O)NCc2ccco2)cc1	none
COc1ccc(CNC(=O)CNC(C)c2ccc(F)cc2)cc1 (centres undefined)	none
C#CCOCCOCCOCCNc1nc(N2CCN(C(=O)CCCCCCCCCCNC(=O)Cn3cc(C[C@@H](C)O)nn3)CC2)nc(N2CCN(C(=O)CCCCCCCCCCNC(=O)[C@@H]([C@H](C)CC)n3cc(CCCCCN)nn3)CC2)n1	Peg3 promoter 101
O=C(CCl)Nc1cn(-c2ccccc2)nc1-c1ccccc1	KKLEB tox -71, Peg3 promoter 84
CC1(C)Cc2ccccc2C2=NNC(=O)C2=N1	CF NFkB inh 75
COC(=O)C1=C(C)N(Cc2ccccc2)C(=NCc2ccccc2)N[C@H]1c1ccccc1	Peg3 promoter 92
Cc1ccc2c(c1)c1c3n2CCN(CC(O)CNC(C)C)C3CCC1 (centres undefined)	Peg3 promoter 72
COc1cccc(-c2sc3cc(OC)c(OC)cc3c2-c2ccc(OCCN3CCCCC3)cc2)c1	Peg3 promoter 97.3
CC(=NNC(=S)SCc1ccccc1)c1ccccn1	Shn3 3UTR inh inconclusive, Peg3 promoter 94
COc1ccc(NC(=O)Nc2nnc(CC(=O)Nc3ccccc3)s2)cc1	none
COc1ccc(NS(=O)(=O)c2cccc(C(=O)N3CCCC(C)C3)c2)cc1 (centres undefined)	none
Cc1cnc(C=NNC(N)=S)c2cccc(N)c12	none
COc1ccccc1N1CCN(C(=O)C2CCCN(S(=O)(=O)c3ccc4c(c3)CCCN4C(C)=O)C2)CC1 (centres undefined)	Shn3 3UTR inh 86.6
CCOC(=O)c1c(C)n(-c2ccccc2)c2ccc(OCCN(C)C)cc12	none
COC(=O)c1cnc(Nc2nc(C(N)Cc3ccc(Cl)cc3)cs2)nc1C(F)(F)F (centres undefined)	Peg3 promoter 95.9 (no result: LMP1 NFkB inh)
Cn1c(SCC(=O)NCC2CCCO2)ncc(C(=O)Nc2ccc(Cl)cc2)c1=O (centres undefined)	Peg3 promoter 59
CC(=O)Nc1ccc(NC(=O)CCCSc2nc3ccccc3s2)cc1	none
Cc1cccc(Oc2ccc(N)cc2)c1	none
COc1ccc(/C=C/C(=O)OCC(=O)NCc2ccco2)cc1OC	LMP1 NFkB inh 56
CCOC(=O)c1cc(C)n(-c2ccc(Cl)cc2)c1C	none
CC(=O)c1c(C)[nH]c(C(=O)OCC(=O)Nc2ccc(Cl)cc2[N+](=O)[O-])c1C	Shn3 3UTR inh 92
NC(=S)NN=Cc1nccc2c(C(F)(F)C(F)(F)C(F)(F)F)cccc12	LMP1 NFkB inh 82

Assay outcomes from PubChem BioAssay.
